This passage reports residual activity results from ChEMBL document CHEMBL2218924, “A broad activity screen in support of a chemogenomic map for kinase signalling research and drug discovery” (Biochem J, 2013).

Assay [1] deals with T1, Dual specificity mitogen-activated protein kinase kinase 6 (Homo sapiens) (UniProt P52564).
T1 sequence (whole entry): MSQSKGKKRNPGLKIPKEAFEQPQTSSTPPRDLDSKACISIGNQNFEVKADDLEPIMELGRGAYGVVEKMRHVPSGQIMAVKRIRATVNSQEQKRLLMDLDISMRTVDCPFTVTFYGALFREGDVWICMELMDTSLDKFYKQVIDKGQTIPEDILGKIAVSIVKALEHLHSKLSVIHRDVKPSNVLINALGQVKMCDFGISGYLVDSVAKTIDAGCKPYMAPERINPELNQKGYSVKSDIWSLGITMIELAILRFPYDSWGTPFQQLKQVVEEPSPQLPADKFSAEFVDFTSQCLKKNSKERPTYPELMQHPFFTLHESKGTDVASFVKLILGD
Conditions: at 10 µM.

Assay [2] addresses T2, Dual specificity mitogen-activated protein kinase kinase 7 (Homo sapiens) (UniProt O14733).
T2 sequence (whole entry): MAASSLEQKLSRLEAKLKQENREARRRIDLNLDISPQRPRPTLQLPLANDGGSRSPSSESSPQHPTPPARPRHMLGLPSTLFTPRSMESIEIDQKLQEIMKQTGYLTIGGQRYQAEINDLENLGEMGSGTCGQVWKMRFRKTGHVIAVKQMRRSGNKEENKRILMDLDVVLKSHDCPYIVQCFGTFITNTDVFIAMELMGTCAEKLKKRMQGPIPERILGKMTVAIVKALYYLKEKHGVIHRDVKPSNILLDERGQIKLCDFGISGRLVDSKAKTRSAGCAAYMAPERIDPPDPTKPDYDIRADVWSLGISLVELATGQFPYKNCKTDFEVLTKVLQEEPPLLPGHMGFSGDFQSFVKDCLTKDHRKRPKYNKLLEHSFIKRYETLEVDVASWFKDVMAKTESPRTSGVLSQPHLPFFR
Conditions: at 1 µM.

Assay [3] has as its target T2, Dual specificity mitogen-activated protein kinase kinase 7 (Homo sapiens). The settings on record: at 10 µM.
Assay [4] deals with Myosin light chain kinase, smooth muscle (Homo sapiens) (UniProt Q15746). The settings on record: at 1 µM.
Assay [5] shares this target. Conditions: at 10 µM.
Assay [6] concerns the target Mitogen-activated protein kinase kinase kinase 9 (Homo sapiens) (UniProt P80192). Conditions: at 1 µM.
Assay [7] has the same target. Conditions: at 10 µM.
The target of assay [8] is Serine/threonine-protein kinase MRCK alpha (Homo sapiens) (UniProt Q5VT25). Conditions: at 1 µM.
Chain of Serine/threonine-protein kinase MRCK alpha (Homo sapiens) (Q5VT25 whole entry): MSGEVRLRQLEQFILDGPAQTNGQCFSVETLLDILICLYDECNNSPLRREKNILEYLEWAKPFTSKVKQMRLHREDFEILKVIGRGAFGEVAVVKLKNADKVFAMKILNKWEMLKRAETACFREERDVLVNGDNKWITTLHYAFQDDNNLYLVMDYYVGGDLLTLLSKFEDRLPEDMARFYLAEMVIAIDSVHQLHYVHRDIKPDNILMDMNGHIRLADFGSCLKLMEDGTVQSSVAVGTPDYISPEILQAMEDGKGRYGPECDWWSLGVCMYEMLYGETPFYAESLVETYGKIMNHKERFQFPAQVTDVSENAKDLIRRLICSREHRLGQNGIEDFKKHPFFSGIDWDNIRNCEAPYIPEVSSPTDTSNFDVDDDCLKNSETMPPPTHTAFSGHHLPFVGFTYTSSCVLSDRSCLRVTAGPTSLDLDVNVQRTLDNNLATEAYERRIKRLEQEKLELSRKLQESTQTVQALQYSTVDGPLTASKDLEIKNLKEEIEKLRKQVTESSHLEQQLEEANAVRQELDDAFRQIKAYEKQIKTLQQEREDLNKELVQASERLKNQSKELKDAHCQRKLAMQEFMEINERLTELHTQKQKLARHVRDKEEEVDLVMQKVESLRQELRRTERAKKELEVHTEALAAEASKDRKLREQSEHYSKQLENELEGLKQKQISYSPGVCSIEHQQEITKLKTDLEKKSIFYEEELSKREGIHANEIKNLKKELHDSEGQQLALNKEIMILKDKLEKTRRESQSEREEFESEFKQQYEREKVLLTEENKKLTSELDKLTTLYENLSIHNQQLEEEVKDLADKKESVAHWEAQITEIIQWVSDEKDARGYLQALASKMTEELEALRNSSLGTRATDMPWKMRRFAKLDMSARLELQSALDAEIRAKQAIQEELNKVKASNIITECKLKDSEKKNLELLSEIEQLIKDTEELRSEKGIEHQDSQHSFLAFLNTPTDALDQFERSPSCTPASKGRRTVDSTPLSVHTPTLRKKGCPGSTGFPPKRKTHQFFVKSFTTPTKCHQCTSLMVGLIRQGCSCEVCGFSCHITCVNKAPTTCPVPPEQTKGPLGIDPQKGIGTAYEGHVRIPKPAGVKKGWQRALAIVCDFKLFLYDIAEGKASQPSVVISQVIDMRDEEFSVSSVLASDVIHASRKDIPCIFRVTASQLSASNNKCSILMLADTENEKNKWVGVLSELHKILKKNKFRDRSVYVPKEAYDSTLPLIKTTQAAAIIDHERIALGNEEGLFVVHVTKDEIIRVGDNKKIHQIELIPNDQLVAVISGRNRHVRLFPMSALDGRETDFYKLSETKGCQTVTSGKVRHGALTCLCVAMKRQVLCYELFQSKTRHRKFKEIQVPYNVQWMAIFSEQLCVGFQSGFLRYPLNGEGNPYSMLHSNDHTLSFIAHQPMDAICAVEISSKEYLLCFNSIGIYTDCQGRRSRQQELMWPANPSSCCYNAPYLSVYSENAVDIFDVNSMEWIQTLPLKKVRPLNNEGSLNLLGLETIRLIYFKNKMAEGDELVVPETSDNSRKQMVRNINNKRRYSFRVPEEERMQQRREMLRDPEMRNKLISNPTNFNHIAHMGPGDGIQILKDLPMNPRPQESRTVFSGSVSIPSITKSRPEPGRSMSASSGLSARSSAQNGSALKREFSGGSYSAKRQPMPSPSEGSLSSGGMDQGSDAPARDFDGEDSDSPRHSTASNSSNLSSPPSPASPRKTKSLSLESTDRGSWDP
For assay [9] the target is unchanged. Conditions: at 10 µM.
The target of assay [10] is Serine/threonine-protein kinase MRCK beta (Homo sapiens) (UniProt Q9Y5S2). The settings on record: at 1 µM.
For assay [11] the target is unchanged. The settings on record: at 10 µM.
The target of assay [12] is Ribosomal protein S6 kinase alpha-5 (Homo sapiens) (UniProt O75582). Conditions: at 1 µM.
Chain of Ribosomal protein S6 kinase alpha-5 (Homo sapiens) (O75582 whole entry, looked up): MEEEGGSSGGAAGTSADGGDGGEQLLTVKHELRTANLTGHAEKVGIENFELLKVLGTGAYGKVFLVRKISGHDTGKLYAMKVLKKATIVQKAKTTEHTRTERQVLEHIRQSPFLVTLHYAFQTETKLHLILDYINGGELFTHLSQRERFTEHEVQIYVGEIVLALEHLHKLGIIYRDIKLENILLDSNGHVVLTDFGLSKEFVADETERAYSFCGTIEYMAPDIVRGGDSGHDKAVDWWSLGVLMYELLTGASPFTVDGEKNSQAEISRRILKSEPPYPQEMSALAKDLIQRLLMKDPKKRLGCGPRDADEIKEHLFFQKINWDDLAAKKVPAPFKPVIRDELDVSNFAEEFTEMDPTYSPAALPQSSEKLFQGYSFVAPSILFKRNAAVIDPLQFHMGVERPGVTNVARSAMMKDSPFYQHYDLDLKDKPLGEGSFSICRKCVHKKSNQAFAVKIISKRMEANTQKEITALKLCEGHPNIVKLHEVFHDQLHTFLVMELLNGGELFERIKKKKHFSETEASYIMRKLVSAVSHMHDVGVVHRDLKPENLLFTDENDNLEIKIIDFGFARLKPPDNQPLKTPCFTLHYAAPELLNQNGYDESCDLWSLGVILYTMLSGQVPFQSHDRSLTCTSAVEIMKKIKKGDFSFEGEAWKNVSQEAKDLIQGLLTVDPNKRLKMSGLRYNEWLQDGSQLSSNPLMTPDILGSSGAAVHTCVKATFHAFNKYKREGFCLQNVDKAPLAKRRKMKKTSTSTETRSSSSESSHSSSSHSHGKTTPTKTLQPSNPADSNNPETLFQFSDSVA
The target is the same in assay [13]. Conditions: at 10 µM.
Assay [14] deals with Ribosomal protein S6 kinase alpha-4 (Homo sapiens) (UniProt O75676). The settings on record: at 1 µM.
Chain of Ribosomal protein S6 kinase alpha-4 (Homo sapiens) (O75676 whole entry, looked up): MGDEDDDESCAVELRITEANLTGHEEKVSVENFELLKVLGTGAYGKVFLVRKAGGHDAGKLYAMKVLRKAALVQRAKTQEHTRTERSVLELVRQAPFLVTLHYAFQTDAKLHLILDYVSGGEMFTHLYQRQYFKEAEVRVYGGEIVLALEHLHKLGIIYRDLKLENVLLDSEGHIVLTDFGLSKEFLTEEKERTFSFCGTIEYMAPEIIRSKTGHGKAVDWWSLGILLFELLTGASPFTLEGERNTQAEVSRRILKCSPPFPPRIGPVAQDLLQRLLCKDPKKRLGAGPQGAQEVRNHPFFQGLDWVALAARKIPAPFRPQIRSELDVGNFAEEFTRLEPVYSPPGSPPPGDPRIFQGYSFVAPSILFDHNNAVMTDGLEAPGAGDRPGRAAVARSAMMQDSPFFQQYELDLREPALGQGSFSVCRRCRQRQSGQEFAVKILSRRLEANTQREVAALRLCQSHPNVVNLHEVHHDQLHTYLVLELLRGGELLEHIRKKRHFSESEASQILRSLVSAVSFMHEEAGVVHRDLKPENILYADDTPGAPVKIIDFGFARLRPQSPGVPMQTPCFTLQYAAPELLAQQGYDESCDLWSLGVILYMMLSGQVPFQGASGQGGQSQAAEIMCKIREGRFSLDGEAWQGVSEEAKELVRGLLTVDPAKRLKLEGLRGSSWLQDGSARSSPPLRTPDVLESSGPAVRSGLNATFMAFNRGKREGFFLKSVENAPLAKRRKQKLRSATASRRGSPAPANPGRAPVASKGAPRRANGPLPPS
Assay [15] has the same target. Conditions: at 10 µM.
Assay [16] addresses SRSF protein kinase 3 (Homo sapiens) (UniProt Q9UPE1). Conditions: at 1 µM.
The target is the same in assay [17]. The settings on record: at 10 µM.
Assay [18] addresses T3, Serine/threonine-protein kinase 4 (Homo sapiens) (UniProt Q13043).
T3 sequence (whole entry): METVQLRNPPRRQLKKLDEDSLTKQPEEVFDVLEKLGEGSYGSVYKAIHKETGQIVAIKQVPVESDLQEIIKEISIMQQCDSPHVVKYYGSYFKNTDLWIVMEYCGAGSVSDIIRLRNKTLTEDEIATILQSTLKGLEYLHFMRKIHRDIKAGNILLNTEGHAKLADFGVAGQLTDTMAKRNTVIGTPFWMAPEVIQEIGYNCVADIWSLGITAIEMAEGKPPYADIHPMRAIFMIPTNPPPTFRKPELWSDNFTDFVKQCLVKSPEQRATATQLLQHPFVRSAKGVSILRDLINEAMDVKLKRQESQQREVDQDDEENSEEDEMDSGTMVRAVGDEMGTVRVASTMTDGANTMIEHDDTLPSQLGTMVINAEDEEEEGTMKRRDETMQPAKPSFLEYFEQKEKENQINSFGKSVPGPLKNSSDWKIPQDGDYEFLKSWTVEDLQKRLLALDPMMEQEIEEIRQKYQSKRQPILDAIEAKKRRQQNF
The settings on record: at 1 µM.

Assay [19] has as its target T3, Serine/threonine-protein kinase 4 (Homo sapiens). Conditions: at 10 µM.
Assay [20] addresses T1, Dual specificity mitogen-activated protein kinase kinase 6 (Homo sapiens). The settings on record: at 1 µM.

Each structure is given as a SMILES string.

Chain of Mitogen-activated protein kinase kinase kinase 9 (Homo sapiens) (P80192 whole entry, looked up): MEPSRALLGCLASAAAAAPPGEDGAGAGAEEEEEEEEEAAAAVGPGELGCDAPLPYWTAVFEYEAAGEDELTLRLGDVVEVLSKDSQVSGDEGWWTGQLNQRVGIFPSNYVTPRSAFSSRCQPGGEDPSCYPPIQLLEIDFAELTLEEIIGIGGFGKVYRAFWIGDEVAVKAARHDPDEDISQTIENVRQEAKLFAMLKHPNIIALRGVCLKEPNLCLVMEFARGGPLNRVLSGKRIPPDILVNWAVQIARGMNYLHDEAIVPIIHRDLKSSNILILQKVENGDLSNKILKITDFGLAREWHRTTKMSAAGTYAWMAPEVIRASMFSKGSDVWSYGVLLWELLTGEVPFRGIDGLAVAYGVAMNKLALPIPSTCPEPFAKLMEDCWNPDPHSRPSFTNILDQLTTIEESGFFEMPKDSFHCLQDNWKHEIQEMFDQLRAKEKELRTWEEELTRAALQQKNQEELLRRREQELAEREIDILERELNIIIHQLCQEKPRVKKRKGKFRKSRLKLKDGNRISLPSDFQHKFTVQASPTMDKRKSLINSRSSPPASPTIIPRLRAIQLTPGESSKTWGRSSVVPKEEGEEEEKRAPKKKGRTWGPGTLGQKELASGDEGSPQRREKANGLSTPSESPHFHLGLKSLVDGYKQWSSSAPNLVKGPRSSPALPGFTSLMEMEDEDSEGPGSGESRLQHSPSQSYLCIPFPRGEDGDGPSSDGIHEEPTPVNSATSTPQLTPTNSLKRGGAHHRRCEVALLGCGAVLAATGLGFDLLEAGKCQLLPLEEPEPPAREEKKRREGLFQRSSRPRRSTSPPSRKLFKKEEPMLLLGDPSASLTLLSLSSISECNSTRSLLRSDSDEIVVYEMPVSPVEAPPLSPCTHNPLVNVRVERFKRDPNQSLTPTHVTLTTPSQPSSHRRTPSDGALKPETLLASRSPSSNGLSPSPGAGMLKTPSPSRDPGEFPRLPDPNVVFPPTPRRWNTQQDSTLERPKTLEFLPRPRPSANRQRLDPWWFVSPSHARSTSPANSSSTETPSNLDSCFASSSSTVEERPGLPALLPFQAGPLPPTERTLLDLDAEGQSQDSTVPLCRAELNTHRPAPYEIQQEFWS
Chain of SRSF protein kinase 3 (Homo sapiens) (Q9UPE1 whole entry): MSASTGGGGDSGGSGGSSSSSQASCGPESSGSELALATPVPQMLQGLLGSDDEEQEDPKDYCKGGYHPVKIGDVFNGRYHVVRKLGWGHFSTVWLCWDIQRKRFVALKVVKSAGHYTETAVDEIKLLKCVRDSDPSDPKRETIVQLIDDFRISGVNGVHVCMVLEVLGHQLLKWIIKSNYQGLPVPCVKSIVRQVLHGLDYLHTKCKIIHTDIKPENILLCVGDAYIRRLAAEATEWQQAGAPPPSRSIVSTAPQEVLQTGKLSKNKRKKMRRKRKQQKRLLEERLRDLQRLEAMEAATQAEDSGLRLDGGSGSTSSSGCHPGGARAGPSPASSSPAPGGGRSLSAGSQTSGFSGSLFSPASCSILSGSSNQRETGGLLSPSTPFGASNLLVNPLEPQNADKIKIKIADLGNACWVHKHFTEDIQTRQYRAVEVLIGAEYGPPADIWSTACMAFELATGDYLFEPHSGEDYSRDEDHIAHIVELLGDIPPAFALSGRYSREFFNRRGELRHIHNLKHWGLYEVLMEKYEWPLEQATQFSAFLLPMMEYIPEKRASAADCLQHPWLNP

On to `CC(C)c1nn(-c2c(Cl)cccc2Cl)c2nc(Cc3ccc(OCCO)cc3)[nH]c(=O)c12`, for which the residual activity in assay [1] was determined as 90%; in assay [2], 84%; in assay [3], 77%; in [4], 105%; in [5] it was 99%; in assay [6], 86%. In addition, the residual activity in assay [7] was found to be 48%; in assay [8], 106%; in [9] it was 102%; in [10], 97%; in assay [11] it was 83%; in assay [12], 128%. Further, the residual activity in assay [13] stood at 91%; in [14], 94%; in assay [15] it was 84%; in assay [16], 87%; in assay [17], 76%; in assay [18], 80%. In assay [19], the residual activity amounted to 68%.

Regarding `CN([C@@H](Cc1ccc(OS(=O)(=O)c2cccc3cnccc23)cc1)C(=O)N1CCN(c2ccccc2)CC1)S(=O)(=O)c1cccc2cnccc12`, the residual activity in assay [1] was determined as 124%; in assay [4], 100%; in [5] it was 72%; in assay [16], 100%.

On to `O=C(c1cc2cc(O)ccc2[nH]1)c1cc2cc(O)ccc2[nH]1`, for which the residual activity in [20] is 112%; in assay [2], 113%; in assay [3], 63%; in assay [4], 70%; in [5], 35%; in assay [6], 16%. In addition, the residual activity is 4% in [7]; 78% in assay [9]; 77% in [10]; 82% in assay [11]; 67% in [14]; 27% in [15]. Also, the residual activity in assay [18] was 39%; in assay [19] it was 14%.

Turning to `COc1cc2nccc(Oc3ccc(NC(=O)Nc4cc(C)on4)c(Cl)c3)c2cc1OC`, the residual activity in assay [20] turned out to be 49%; in assay [1], 21%; in [4], 66%; in [5] it was 61%; in [7], 61%; in [9], 102%. The residual activity came out at 107% in assay [12], 80% in assay [13] and 56% in assay [19].

Take `Cn1sc(=O)n(Cc2ccccc2)c1=O`: the residual activity in assay [4] was 90%; in [5], 91%; in [6], 92%; in assay [7], 88%; in assay [8], 98%; in assay [9], 92%. Also, the residual activity in assay [10] worked out at 73%; in assay [11], 81%; in assay [14], 96%; in [15] it was 85%.

On to `COc1ccc(-c2cnc3c(-c4ccsc4)cnn3c2)cc1`, for which the residual activity in assay [20] stood at 73%; in assay [2], 74%; in assay [3], 86%; in assay [9], 99%; in assay [13], 94%; in assay [14] it was 95%. Also, in [15], the residual activity worked out at 95%.

Regarding `CCOC(=O)c1c(C)[nH]c(/C=C2\C(=O)Nc3ccccc32)c1C`, the residual activity in assay [20] was found to be 85%; in assay [2], 84%; in [3], 85%; in [4], 90%; in [5], 78%; in assay [6], 43%. Also, the residual activity in assay [7] came out at 39%; in [10] it was 91%; in assay [11], 83%; in assay [13] it was 97%; in assay [14], 87%; in assay [15] it was 91%. For the same compound, the residual activity in [16] stood at 95%; in assay [17], 90%.

Consider `O=S(=O)(NCCNC/C=C/c1ccc(Br)cc1)c1cccc2cnccc12`, for which the residual activity turned out to be 69% in [1]; 63% in assay [5]; 74% in assay [7]; 66% in assay [11]; 19% in assay [12]; 3% in assay [13]. Also, the figures for the residual activity in assay [14] and in assay [15] were 9% and 2%, respectively.

For the compound `O=C1NC(=O)C(c2c[nH]c3ccccc23)=C1c1c[nH]c2ccccc12`, the residual activity in [2] was determined as 126%; in [3], 117%; in [4], 61%; in [5], 15%; in assay [6] it was 43%; in assay [7], 8%. The residual activity was found to be 73% in assay [12]; 19% in assay [13]; 49% in assay [14]; 6% in [15]; 35% in assay [17]; 41% in [18]. Besides, the residual activity in [19] amounted to 7%.

`O=C1Nc2ccccc2/C1=C\c1c(Cl)[nH]c2ccccc12`: the residual activity in [3] came out at 77%; in assay [5], 11%; in assay [7] it was 62%; in [12], 100%; in [13], 71%; in assay [15], 59%. The figures for the residual activity in assay [18] and in assay [19] were 51% and 63%, respectively.

In the case of `CC(C)N(CCC(=O)c1ccc2ccccc2c1)Cc1ccccc1`, the residual activity in assay [3] worked out at 38%; in assay [4], 81%; in [5], 83%; in [6], 86%; in assay [10], 82%; in assay [11], 77%. The residual activity worked out at 126% in assay [12]; 123% in assay [13]; 85% in [17]; 87% in assay [18]; 84% in [19].

For `O=c1cc(N2CCOCC2)oc2c(-c3ccccc3)cccc12`, the residual activity in assay [20] amounted to 72%; in assay [3] it was 76%; in assay [11], 65%.

For the compound `Cc1cc(C)c(/C=C2\C(=O)Nc3ccccc32)[nH]1`, the residual activity in assay [20] amounted to 60%; in assay [1], 76%; in assay [4], 32%; in assay [5], 39%; in [10], 99%; in [14], 61%. For the same compound, the residual activity was found to be 39% in assay [15], 99% in assay [16], 51% in assay [18] and 20% in assay [19].

On to `Nc1ncnc2[nH]nc(Nc3ccc(F)cc3)c12`, for which the residual activity in assay [1] is 74%; in [4] it was 100%; in assay [5] it was 78%; in [6], 60%; in [7], 12%; in [8] it was 117%. Besides, the residual activity came to 106% in assay [9]; 95% in [10]; 106% in [11]; 117% in assay [12]; 97% in [13]; 92% in [14]. Also, the residual activity in assay [15] came out at 74%; in assay [16] it was 98%; in [17], 76%; in assay [18], 72%.

As for `O=C1C(Cl)=C(N2C(=O)CCC2=O)C(=O)c2ccccc21`, the residual activity in assay [2] was found to be 67%; in [3], 78%; in [5] it was 75%; in assay [6], 96%; in assay [7], 91%; in assay [9], 94%. For the same compound, the residual activity worked out at 100% in [10]; 97% in assay [11]; 101% in assay [12]; 123% in [13]; 96% in assay [14]; 91% in assay [15]. Also, the residual activity is 98% in [16], 98% in assay [17] and 76% in [18].

`CCCCc1c(-c2ccc(OC)cc2)[nH]c2nccnc12`: the residual activity in assay [20] amounted to 128%; in assay [1] it was 80%; in assay [4] it was 104%; in assay [5], 83%; in assay [6] it was 16%; in assay [7], 19%. The residual activity in assay [9] was 88%; in assay [10], 103%; in [12] it was 111%; in assay [13], 117%; in [16], 102%; in [17], 87%. Also, the figures for the residual activity in assay [18] and in [19] were 71% and 40%, respectively.
